Screening data (PubChem)
CHO-K1 Ca PAM: M1 PAM counterscreen hit in parental CHO-K1 cells | ATP EC20, Fluo-8 calcium fluorescence; 0% at ATP EC20, 100% at ATP max | activation, % at 3 µM | actives 0.02% (n = 360,000) | AID 602247;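 active = activation above the run cutoff, the mean activation of all test compounds plus 3 SD, cut at about 40% in these data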;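 note: peak over basal fluorescence ratio in a 140 s read after ATP addition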
M1 ag: agonists of human M1 muscarinic receptor | AID 588814 | CHO-K1 hM1, Fluo-8 calcium fluorescence, agonist mode; 0% DMSO, 100% acetylcholine EC100 | activation, % at 3 µM | actives 0.33% (n = 360,000);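 active = activation above the run's mean compound activation plus 3 SD, cut at about 16% in these data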;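 note: peak over basal fluorescence ratio within a 140 s kinetic read after compound addition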
Target sequence (P11229 whole entry, looked up): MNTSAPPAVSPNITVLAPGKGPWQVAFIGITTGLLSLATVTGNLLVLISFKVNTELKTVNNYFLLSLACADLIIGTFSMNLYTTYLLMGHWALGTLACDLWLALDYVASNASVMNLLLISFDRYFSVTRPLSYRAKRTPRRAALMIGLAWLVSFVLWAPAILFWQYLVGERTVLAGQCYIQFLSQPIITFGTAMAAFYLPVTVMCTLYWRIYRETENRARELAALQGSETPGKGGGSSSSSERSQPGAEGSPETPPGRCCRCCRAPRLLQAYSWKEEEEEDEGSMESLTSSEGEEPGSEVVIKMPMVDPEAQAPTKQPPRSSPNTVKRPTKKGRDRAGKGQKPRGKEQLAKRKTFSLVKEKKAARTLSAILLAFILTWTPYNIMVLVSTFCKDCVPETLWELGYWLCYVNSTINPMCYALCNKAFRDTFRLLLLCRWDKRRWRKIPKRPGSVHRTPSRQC
CHO-K1 Ca antag: counter-screen for M1 antagonists: effect in parental CHO-K1 cells. ATP-induced calcium, Fluo-8 fluorescence. inhibition, % at 3 µM. actives 0.6% (n = 360,000);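 active = inhibition above a per-plate cutoff, the plate's mean sample inhibition plus 3 SD, cut at about 24% in these data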;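 note: 0% = DMSO plus EC80 ATP and 100% = DMSO alone without ATP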
CHRM1 antagonist: human CHRM1 antagonism | inhibition, % at 3 µM | CHO-K1 hM1, Fluo-8 calcium fluorescence, ACh EC80 antagonist | AID 588852 | actives 1.3% (n = 360,000) | P11229;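 active = percent inhibition above its own plate's cutoff, namely the mean of that plate's compound wells plus 3 SD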;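 note: peak over basal fluorescence ratio during 140 s after agonist addition; 0% = ACh EC80 plus DMSO and 100% = DMSO alone without agonist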
M1 PAM: potentiates human M1 receptor response to acetylcholine. P11229. CHO-K1 hM1, Fluo-8 calcium fluorescence, ACh EC20; 0% = ACh EC20, 100% = maximal ACh. activation, % at 3 µM. actives 0.088% (n = 360,000); in the data active = activation above about 19%, passing the limit was not always enough
CHO-K1 Ca ag: nonselective activator or artifact in parental CHO-K1 cells | Fluo-8 calcium fluorescence; scaled to maximal ATP response, vehicle zero | activation, % at 3 µM | actives 0.48% (n = 360,000); in the data active = activation above about 15%;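 note: untransfected CHO-K1 host cells lacking M1 receptor as counterscreen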
An asterisk follows results filed as active. In the library only some 2.3% were active in any assay of this set; here they are far more common.

SMILES	CHO-K1 Ca PAM	M1 ag	CHO-K1 Ca antag	CHRM1 antagonist	M1 PAM	CHO-K1 Ca ag
Nc1c(Cl)ncnc1N/N=C/c1cccc(O)c1	13.5	-4.7	-5.3	-6.8	2.6	0.3
O=S(=O)(c1cccc(Br)c1)N1CCN(c2ncnc3scc(-c4ccccc4)c23)CC1	4.5	-3.1	-7.5	-1.7	-0.7	0.0
COc1ccc(Cl)c2sc(N(CCN(C)C)C(=O)C3=COCCO3)nc12	21.2	-7.3	-0.4	-4.9	7.3	0.9
CCc1ccc(NS(=O)(=O)c2cccs2)cc1	26.3	-8.0	-15.9	-10.0	5.7	1.8
CC(C)(C)c1ccc(C(=O)Nc2cccc([N+](=O)[O-])c2)cc1	10.4	-5.6	-2.1	13.1	-13.8	6.8
CN(C)C(CNC(=O)c1cccc(NS(=O)(=O)c2ccc(Br)cc2)c1)c1ccco1 (stereo not drawn)	1.0	-7.1	3.1	69.5*	-26.5	1.0
CC(OC(=O)c1ccc(F)c(S(=O)(=O)N2CCOCC2)c1)C(=O)NC1CCCC1 (stereo not drawn)	-10.9	-1.5	26.8*	-7.5	4.0	-0.2
CC(NC(=O)COc1ccccc1)C(=O)NCc1ccc(S(N)(=O)=O)cc1 (stereo not drawn)	15.4	1.8	-8.8	-20.1	26.8*	0.7
O=C(COC(=O)CCc1nc2ccccc2c(=O)[nH]1)Nc1ccccc1Cl	17.1	-4.0	-7.7	-7.8	4.5	2.1
Cc1nc(-c2ccc(Br)cc2)ccc1C(=O)O	16.9	-6.1	-4.0	-14.1	7.4	0.8
COc1cc(/C=N\NC(=O)C2COc3ccccc3O2)cc(OC)c1O (stereo not drawn)	15.8	0.6	-3.6	-11.7	7.8	20.8*
NC(=O)c1nsc(C(=O)N(c2ccccc2F)C(C(=O)NCc2ccccc2)c2ccc(O)cc2)c1N (stereo not drawn)	-24.0	0.9	7.2	39.3*	-22.5	6.7
Cc1ccc(C(=O)N2CCc3cc4c(cc3C2C)OCCCO4)cc1 (stereo not drawn)	17.2	-3.9	-16.5	13.3	-12.1	5.3
Cc1ccccc1S(=O)(=O)N(C)C[C@@H]1OCc2cnnn2CCCC(=O)N([C@@H](C)CO)C[C@@H]1C	17.2	-10.2	-7.8	-1.8	-7.4	-0.1
CNc1ccc2c3c(cccc13)C(=O)N(C)C2=O	-12.6	312.7*	29.9*	72.7*	-34.9	97.7*
Cc1cc(C)c(C)c(S(=O)(=O)N2CCC(C(=O)NCCCN3CCCC3=O)CC2)c1C	0.2	-6.5	-12.4	-25.7	25.4	-0.5
CCCCN1CCc2[nH]c(=S)[nH]c(=O)c2C1	32.1	-2.6	-23.5	-19.8	24.6*	0.7
O=C(O)c1cccc(NC(=S)N/N=C/c2ccccc2OCc2ccc(Br)cc2)c1	-13.3	-5.7	27.0*	13.8	-9.2	1.2
COc1ccc(C(=O)OCC(=O)Nc2cccc(S(=O)(=O)N3CCCCCC3)c2)cc1[N+](=O)[O-]	-0.5	-2.0	13.9	54.4*	-20.4	11.9
COc1ccccc1CCNC(=O)c1cc(-c2ccccn2)nc2ccccc12	-5.5	-4.1	15.0	32.0*	-10.9	1.7
CN1CCC(N2CCN(C3CN(CCc4ccccc4)S(=O)(=O)C3)CC2)CC1 (stereo not drawn)	15.0	-6.2	4.2	-7.9	9.8	1.0
Cc1ccc(CN(C)C(=O)COC(=O)CSc2cc(C)c3ccccc3n2)cc1	-3.5	-2.5	-7.4	-4.5	4.1	-0.6
Cc1ccc(Cn2nc(C)c(NC(=O)CCCn3nc([N+](=O)[O-])c(Cl)c3C)c2C)cc1	18.2	-1.6	-18.8	-17.4	21.1*	0.3
CC(=O)Nc1ccc(NC(=O)Cn2c(=O)n(-c3ccc(C)cc3)c(=O)c3oc4ccccc4c32)cc1	7.0	-1.4	-3.5	-1.2	7.9	0.0
Cc1ccc(NC(=O)Cc2nn(C)c(=O)c3ccccc23)cc1F	1.1	6.1	7.9	10.7	-15.4	9.8
SMILES	CHO-K1 Ca PAM	M1 ag	CHO-K1 Ca antag	CHRM1 antagonist	M1 PAM	CHO-K1 Ca ag
CCSc1nc2c(c(=O)n(C)c(=O)n2C)n1Cc1ccc(Cl)cc1	21.6	-3.5	-15.3	-5.8	-3.4	1.3
CC(C)c1nc(SCC(=O)Nc2c[nH]c(=O)[nH]c2=O)c2cnn(-c3ccccc3)c2n1	3.3	-3.9	40.5*	7.2	2.5	-0.7
O=C(NCCCc1ccc(F)cc1)C1CCC(=O)N(CCCN2CCCC2=O)C1 (stereo not drawn)	-15.1	-4.1	-3.6	-16.2	11.0	0.0
CCCC(=O)N(Cc1cc(=O)[nH]c2ccccc12)c1ccc(C)cc1	21.6	1.3	-3.8	56.9*	-28.5	1.7
COc1cc2c(cc1OC)CN(C(=O)c1ccccc1C(=O)O)CC2	2.6	0.4	-6.9	-9.3	8.8	0.0
Cc1nn(C)cc1CN(C)C(=O)c1cc(-c2ccccc2)nc2ccc(Br)cc12	-4.5	-1.1	-2.7	34.3*	-6.8	7.3
CN(Cc1ccccc1)CC(O)CN(C)Cc1ccccc1	4.0	18.4*	-3.8	5.2	-5.3	0.5
CN(C)C1(CNC(=O)Nc2ccccc2)CCCCC1	12.5	-7.8	-7.6	-8.7	7.0	1.2
Cc1ccc(-n2nnnc2CNC(=O)c2ccc3c(c2)OCO3)cc1C	-7.3	-6.5	-6.1	63.2*	-23.9	0.5
Cc1ccc(Nc2ncnc(N)n2)cc1C	17.2	-9.1	-8.1	-16.3	13.1	0.9
CC(C)(C)OC(=O)CC[C@@H](C(=O)NCCCCCCCCCCC(=O)N1CCN(C(=O)OC(C)(C)C)CC1)n1cc(CCCCCNC(=O)OC(C)(C)C)nn1	-4.5	5.8	-0.8	-5.2	19.5	-0.2
O=C(Nc1ccc(OCCO)cc1)c1csc([C@@H]2O[C@H](CO)[C@H](O)[C@H](O)[C@H]2O)n1	3.8	-2.5	11.1	-20.7	9.0	2.3
Cc1ccc(NC(=O)N(C2=NCC(C)S2)c2ccccc2)cc1 (stereo not drawn)	5.5	-6.0	-7.0	8.3	-8.4	1.2
CC(C)N(Cc1ccccc1)C(=O)CN1C(=O)COc2ccc(S(=O)(=O)N3CCCCCC3)cc21	38.0	5.9	-30.0	9.1	-2.2	16.1*
Cc1ccc(CNC(=O)c2ccc(Cl)cc2[N+](=O)[O-])cc1	-8.4	-4.0	26.4*	13.3	-9.9	-0.2
Nc1ccc2c3c(cccc13)-c1ccccc1-2	-12.4	36.8*	37.5*	42.4*	-13.8	35.4*
COC(=O)c1ccc(COC(=O)c2ccc(CS(=O)(=O)c3ccc(C)cc3)cc2)cc1	-1.6	-2.9	11.5	22.2*	-9.9	0.0
CC(=O)N1c2ccc(S(=O)(=O)NCCC(=O)Nc3ccc(OC(F)(F)F)cc3)cc2CC1C (stereo not drawn)	3.6	2.6	-2.1	11.9	-3.4	11.5
CCOC(=O)N1CCN(C(=O)CSCC(=O)Nc2nc(-c3ccc(-c4ccccc4)cc3)cs2)CC1	7.6	4.3	6.8	48.2*	-18.6	8.2
